Results on 16 sequences are retold here after the supplement of paper PMC10681739.
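Further: Full-length recombinant human RUNX1 bound to double-stranded 36-bp genomic probes on a high-density microarray, scored as Alexa488 fluorescence per spot via anti-RUNX1 antibody, median of four replicate spots.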

Chain of RUNX1 (Q01196 whole entry): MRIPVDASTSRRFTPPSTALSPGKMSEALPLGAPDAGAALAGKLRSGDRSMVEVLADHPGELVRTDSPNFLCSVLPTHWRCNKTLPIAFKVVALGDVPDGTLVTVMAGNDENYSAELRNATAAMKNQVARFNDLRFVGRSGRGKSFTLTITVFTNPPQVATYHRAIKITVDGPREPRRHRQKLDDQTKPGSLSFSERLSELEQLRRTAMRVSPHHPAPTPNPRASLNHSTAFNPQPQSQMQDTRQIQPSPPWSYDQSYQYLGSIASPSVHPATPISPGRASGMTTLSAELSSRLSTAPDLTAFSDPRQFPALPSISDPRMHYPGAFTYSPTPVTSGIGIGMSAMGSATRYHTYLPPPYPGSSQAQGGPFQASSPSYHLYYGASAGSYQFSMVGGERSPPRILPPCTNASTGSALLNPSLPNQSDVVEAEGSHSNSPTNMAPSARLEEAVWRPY

The target in the assay is RUNX1 (UniProt Q01196). Kind of assay: RUNX1 binding intensity (PBM fluorescence), RUNX1 alone (arbitrary fluorescence units); higher = stronger binding. The note with it: RUNX1 concentration 2 nM; ETS1 concentration 0 nM. Here is the method:
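Cooperative gcPBM on 36-bp genomic probes with neighbouring ETS1 and RUNX1 sites. Recombinant human RUNX1 (2 nM) was incubated alone or with ETS1 (25 nM) and detected with anti-RUNX1 antibody plus Alexa488 secondary. Values are medians over 4 replicate spots; the RUNX1+ETS1 data were normalised to the RUNX1-only data. The probes sit in constant array flanks that are not printed.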
For the sequence CGCCCACCACTTCCTGCTGGCGGTCGGCAAGCGTTG, the RUNX1 binding intensity came out at 1020.

In the case of TTATGCCTCAGGATGAACGAACCTCAAACACCCAGG, the RUNX1 binding intensity was found to be 904. Sequence ACTCCAGAGGAAGTGGCAAGACGAGCGCGGTAACGG showed an RUNX1 binding intensity of 728. The value for CCACCACTCTAAGCAGGATGCGGTGCGACCCAAGAG was 815. As for ATGTCAGGAAGAGGCTCAGGGCTGTGGTTTCTCTGT, the RUNX1 binding intensity came to 979.

GTCCCCTGAATTTTCCTGTGGTTCTTATCACCAGGT: the RUNX1 binding intensity was determined as 1180. Turning to GGCGGATGGGGAGAAGAGAGTGGCTGTGGTCTCTGG, the RUNX1 binding intensity was determined as 861. In the case of GCCCGCGGCTCCGGAAGCGGCTGCGGCCCCGACCGG it was 678. The value for CCGGGAAACACGGGAGAGCGACCGAAACCGCAATCA was 3650; that for ACAATAACAGGAAGTGGTGGGGACTGCGGTGACCTG was 865. For the sequence CTGCTGCTTTTAGGATGTGGTTTTATTATTGTCGGG, the RUNX1 binding intensity came to 1020. In the case of ACGAGAGTCTAGAGGAAACCAACCCGCAACTCACTG it was 892. In the case of TAAATCGGAAACTCGCCGCTCAGCCCGCAGCCGCCG it was 901; in that of TTCGGATTCCCGGAAGAACCCGCAGCAGCTCCCAGG, 789; in that of GAGGGCCTGGGAGGAAGTGGGTTTTGCATACAGTCC, 673.

As for CGAACTCCCGTCCGGCCGCGCCCGCAGCCCGCCGCC, the RUNX1 binding intensity was determined as 960.
